“And” between values parts separate entries of the source, which are not always exact repeats. Equal entries are not always repeated. Inconclusive results are not listed. A call without a number means that no potency is given here. The source made the active and inactive calls. Unless noted, calls come from the whole dose curve; as a rule, active = well fitted curve in the direction sought with a large enough effect; inconclusive = small, poorly fitted or top-dose-only effect, or another doubt; inactive = no such curve, though single readings can be large; an effect the other way counts as inactive or inconclusive.
Tests used:
[1] = Nrf2 qHTS screen for inhibitors: Validation (AID 493153; active = well fitted inhibition curve with a large enough effect in the main read-out, with a control signal flat, not every such curve was filed as active); settings: Potency: luciferase luminescence; viability change: measured here: cytotoxicity max response
Summary of the method: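 A549 cells carrying an ARE-driven firefly luciferase reporter, in 5% FBS OPTI-MEM, were treated with compounds in concentration-response for 18-24 h at 37°C. Viability was read by CellTiter-Fluor fluorescence, then Nrf2 activity by luciferase luminescence.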

[2] = qHTS for Inhibitors of Cell Surface uPA Generation: Validation Assay (AID 493164);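 note: RAW 264.7 macrophage cells exposed to compound for 18 h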
Summary of the method: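 RAW 264.7, 4000 cells/well, o/n plating; cpd 7-pt 1:5 dilution 2.45 nM–38.3 uM final; 18 h, 37 C/5% CO2; ATP-Lite, 5 s luminescence exposure.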

[3] = target: Galactokinase (Homo sapiens) (UniProt P51570); assay: qHTS Validation Assay for Inhibitors of Human Galactokinase (GALK) (AID 493189)
Sequence of Galactokinase (Homo sapiens) (P51570 whole entry, looked up): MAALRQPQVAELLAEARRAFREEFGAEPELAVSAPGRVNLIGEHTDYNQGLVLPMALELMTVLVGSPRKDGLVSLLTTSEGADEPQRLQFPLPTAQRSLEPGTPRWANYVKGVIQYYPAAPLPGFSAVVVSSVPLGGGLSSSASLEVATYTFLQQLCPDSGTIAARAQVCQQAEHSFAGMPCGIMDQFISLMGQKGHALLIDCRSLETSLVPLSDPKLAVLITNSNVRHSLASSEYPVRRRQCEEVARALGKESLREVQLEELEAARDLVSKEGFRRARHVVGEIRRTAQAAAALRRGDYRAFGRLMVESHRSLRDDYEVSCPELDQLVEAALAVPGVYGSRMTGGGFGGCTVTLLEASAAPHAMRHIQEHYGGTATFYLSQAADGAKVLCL
Summary of the method: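 Enzyme activity is inferred from ATP consumption: human GALK phosphorylates galactose (100 uM) using 35 uM ATP for 1 h at room temperature, and luciferase-based Kinase-Glo Plus reports unconsumed ATP.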

[4] = Validation screen for small molecules that induce DNA re-replication in SW480 colon adenocarcinoma cells (AID 504364); note: potency is the fitted concentration of half-maximal effect
Summary of the method: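 SW480 cells seeded at 250 per well were exposed to compound or DMSO for 48 hr at 37 C, 5% CO2, then stained with Hoechst for 40 min. DNA content per nucleus was imaged (405 nm ex, 500-530 nm em).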

[5] = target: Phosphoglycerate kinase, glycosomal (Trypanosoma brucei brucei) (UniProt P07378); assay: qHTS Validation Assay to Find Inhibitors of Phosphoglycerate Kinase (AID 504547); note: potency is the fitted concentration of half-maximal effect
Sequence of Phosphoglycerate kinase, glycosomal (Trypanosoma brucei brucei) (P07378 whole entry, looked up): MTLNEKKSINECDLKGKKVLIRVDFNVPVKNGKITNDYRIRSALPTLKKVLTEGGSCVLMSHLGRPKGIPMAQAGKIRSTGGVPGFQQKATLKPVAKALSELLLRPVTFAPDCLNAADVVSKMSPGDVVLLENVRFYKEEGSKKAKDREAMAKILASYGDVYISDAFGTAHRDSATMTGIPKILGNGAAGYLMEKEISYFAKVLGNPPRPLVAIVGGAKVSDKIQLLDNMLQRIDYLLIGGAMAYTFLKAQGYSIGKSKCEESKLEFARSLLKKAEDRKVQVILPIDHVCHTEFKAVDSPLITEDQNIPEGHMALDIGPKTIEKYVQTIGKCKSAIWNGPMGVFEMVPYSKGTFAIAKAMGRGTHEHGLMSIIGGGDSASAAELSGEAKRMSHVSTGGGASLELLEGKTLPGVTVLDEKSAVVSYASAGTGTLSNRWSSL
Summary of the method: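 Inhibition of the enzyme is judged by a Kinase-Glo Plus luminescent signal following a one-hour incubation at room temperature. Because 1,3-BPG is unstable, it is made in situ by GAPDH at 100nM final; no-PGK wells define the baseline.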

[6] = target: phosphoglycerate mutase (Leishmania major) (UniProt Q4Q090); assay: qHTS Validation Assay to Find Inhibitors of Phosphoglycerate Mutase (AID 504548); settings: Potency: inhibition qHTS;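 note: end-point luminescence from Kinase-GloPlus after the PGAM reaction; series mostly up to about 58 µM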
Sequence of phosphoglycerate mutase (Leishmania major) (Q4Q090 1-553): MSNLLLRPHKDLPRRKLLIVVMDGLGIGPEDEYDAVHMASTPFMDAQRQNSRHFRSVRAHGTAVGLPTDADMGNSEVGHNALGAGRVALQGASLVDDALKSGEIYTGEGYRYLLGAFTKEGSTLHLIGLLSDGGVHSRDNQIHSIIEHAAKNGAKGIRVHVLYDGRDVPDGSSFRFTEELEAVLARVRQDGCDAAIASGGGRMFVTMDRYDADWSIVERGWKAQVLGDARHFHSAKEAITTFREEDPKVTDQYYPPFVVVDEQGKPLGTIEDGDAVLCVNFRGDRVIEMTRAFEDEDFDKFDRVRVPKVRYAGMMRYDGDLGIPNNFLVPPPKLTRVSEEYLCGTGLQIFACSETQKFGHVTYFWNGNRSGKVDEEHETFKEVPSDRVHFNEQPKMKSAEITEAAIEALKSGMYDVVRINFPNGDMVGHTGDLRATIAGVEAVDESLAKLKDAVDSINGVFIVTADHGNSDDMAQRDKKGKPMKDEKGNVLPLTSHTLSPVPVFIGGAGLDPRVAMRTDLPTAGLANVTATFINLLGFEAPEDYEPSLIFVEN
Summary of the method: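 Inhibition of L. major PGAM was assessed by Kinase-GloPlus luminescence following a 45-minute room-temperature reaction with enzyme at 1.25nM final.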

[7] = target: Ubiquitin carboxyl-terminal hydrolase 1 (Homo sapiens) (UniProt O94782); assay: Inhibitors of USP1/UAF1: Pilot qHTS (AID 504865); note: nearly all actives have a fitted effect of over 35% in size; note: potency is the fitted concentration of half-maximal effect
Sequence of Ubiquitin carboxyl-terminal hydrolase 1 (Homo sapiens) (O94782 whole entry, looked up): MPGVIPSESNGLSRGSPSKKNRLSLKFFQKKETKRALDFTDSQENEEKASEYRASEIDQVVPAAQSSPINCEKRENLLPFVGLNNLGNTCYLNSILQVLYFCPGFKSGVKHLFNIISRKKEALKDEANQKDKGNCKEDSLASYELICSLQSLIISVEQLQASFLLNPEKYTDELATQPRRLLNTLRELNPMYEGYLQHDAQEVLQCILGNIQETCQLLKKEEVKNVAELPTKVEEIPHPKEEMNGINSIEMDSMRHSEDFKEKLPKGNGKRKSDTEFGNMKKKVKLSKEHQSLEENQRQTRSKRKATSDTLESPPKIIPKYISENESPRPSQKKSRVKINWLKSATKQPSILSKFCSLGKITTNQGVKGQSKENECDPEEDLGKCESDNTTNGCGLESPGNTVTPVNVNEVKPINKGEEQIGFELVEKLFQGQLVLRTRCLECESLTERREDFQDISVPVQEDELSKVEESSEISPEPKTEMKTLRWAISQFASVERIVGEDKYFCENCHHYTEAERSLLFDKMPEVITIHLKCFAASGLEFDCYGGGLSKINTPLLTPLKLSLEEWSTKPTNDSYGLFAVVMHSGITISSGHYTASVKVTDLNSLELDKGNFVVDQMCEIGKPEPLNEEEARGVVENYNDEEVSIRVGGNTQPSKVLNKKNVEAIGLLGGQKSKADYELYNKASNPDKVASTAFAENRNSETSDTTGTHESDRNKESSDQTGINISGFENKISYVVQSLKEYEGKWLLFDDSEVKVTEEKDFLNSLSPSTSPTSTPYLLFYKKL
Summary of the method: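 Enzyme-free wells gave the negative control, while test wells held 1nM USP1/UAF1 preincubated with compound for 15 min at room temperature. Ub-Rho at 150nM final started the reaction, and fluorescence at 480/540 nm was recorded kinetically.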

[8] = qHTS for Inhibitors of ATXN expression: Validation of Cytotoxic Assay (AID 588349)
Summary of the method: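 HEK293 cells were dosed with titrated compounds for 72 hr at 37 degrees C. Viability was read by CellTiter Glo luminescence, with intracellular ATP as the marker of cell survival.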

[9] = qHTS for Inhibitors of ATXN expression: Validation (AID 588378); note: series mostly up to about 57 µM; nearly all actives have a fitted effect of over 75% in size
Summary of the method: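 After a 2 h attachment and 24 h compound incubation, HEK293-ATXN2-FFLuc wells are read for fluorescence at 405 nm excitation/525 nm emission as a viability measure, then for Bright-Glo luminescence reflecting ATXN2 expression.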

[10] = target: Peptidyl-prolyl cis-trans isomerase NIMA-interacting 1 (Homo sapiens) (UniProt Q13526); assay: qHTS Validation Assay to Find Inhibitors of Pin1 (AID 504536; active = well fitted inhibition curve with a large enough effect in the polarisation, with a control signal flat, not every such curve was filed as active; the % refers to the polarisation)
Sequence of Peptidyl-prolyl cis-trans isomerase NIMA-interacting 1 (Homo sapiens) (Q13526 whole entry, looked up): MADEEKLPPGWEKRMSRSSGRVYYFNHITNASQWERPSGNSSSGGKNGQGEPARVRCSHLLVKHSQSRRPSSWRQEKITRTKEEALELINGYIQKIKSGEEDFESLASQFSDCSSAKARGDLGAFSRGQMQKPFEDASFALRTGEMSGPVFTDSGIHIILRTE
Summary of the method: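 Fluorescence polarization competition: compounds (titration) displace HiFluor-488-labeled Pin1-1b peptide from Pin1 (0.3 uM final) in pH 7.5 HEPES buffer with DTT, 10 min at room temperature; %Activity normalized to no-enzyme wells, curves fitted.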

Structure (SMILES) | Potency [1] | viability change [1] | outcome [2] | Potency [3] | Potency [4] | Potency [5] | Potency [6] | Potency [7] | Potency [8] | Potency [9] | Potency [10]
Cc1nc(N=Nc2cc(S(=O)(=O)O)c3cc([N+](=O)[O-])cc(S(=O)(=O)O)c3c2)c(COP(=O)(O)O)c(C=O)c1O | inactive | -14.8% | inactive | inactive | inactive | inactive | inactive | 50.1 µM (active) and 39.8 µM (active) | inactive | inactive | 
c1ccc(CN2CCC3(CCCc4ccccc43)CC2)cc1 | inactive | -10.2% | inactive | inactive | inactive | inactive | inactive | inactive |  |  | 
N[C@H](C(=O)O)[C@H](O)C(=O)O | inactive | 7.86% | inactive | inactive | inactive | inactive | inactive | inactive | inactive | inactive | 
CC[N+](CC)(CC)CC(=O)Nc1c(C)cccc1C | inactive | -3.66% | inactive | inactive | inactive | inactive | inactive | inactive | inactive | inactive | 
CC(N)=O | inactive | 1.69% | inactive | inactive | inactive | inactive | inactive | inactive | inactive | inactive | 
NCC(O)C1CCCCCCC1 (stereo not drawn) | inactive | 3.56% | inactive | inactive | inactive | inactive | inactive | inactive |  |  | 
CCCCCC[C@@H]([C@@H](C)O)n1cnc2c(N)ncnc21 | inactive | 0.22% | inactive | inactive | inactive | inactive | inactive | inactive | inactive | inactive | 
O=c1[nH]c(=O)c2nc3ccccc3nc2[nH]1 | inactive | -5.91% | inactive | inactive | inactive | inactive | inactive |  | inactive | inactive | 
O=c1onc2n1-c1cc(Br)ccc1OC2 | inactive | -3.61% | inactive | inactive | inactive | inactive | inactive |  | inactive | inactive | 
CSC(N)=NCCC[C@H](N)C(=O)O | inactive | -16.2% | inactive | inactive | inactive | inactive |  | inactive |  | inactive | inactive
NC(C(=O)N[C@@H]1C(=O)N2C(C(=O)O)=C(Cl)CS[C@H]12)c1ccccc1 (stereo partly drawn) | inactive | 1.5% | inactive | inactive | inactive | inactive | inactive | inactive | inactive | inactive | 
COc1cc(C(O)CO)ccc1O (stereo not drawn) | inactive | 3.88% | inactive | inactive | inactive | inactive | inactive | inactive | inactive | inactive | 
O=C(O)[C@H]1NCCC[C@H]1C(=O)O | inactive | 11% | inactive | inactive | inactive | inactive | inactive | inactive | inactive | inactive | 
CN1C2CCC1CC(OC(c1ccccc1)c1ccccc1)C2 (stereo not drawn) | inactive | -14.9% | inactive | inactive | inactive | inactive |  | inactive |  |  | 
NS(=O)(=O)c1cccc2c1c([N+](=O)[O-])cc1nc(O)c(O)nc12 | inactive | -15.2% | inactive | inactive | inactive | inactive | inactive |  |  | inactive | 
CC(C)NCC(O)COc1ccc(CC(N)=O)cc1 (stereo not drawn) | inactive | 0.809% | inactive | inactive | inactive | inactive | inactive | inactive | inactive | inactive | 
CC(=O)/C(C)=N/O | inactive | 20.6% | inactive | inactive | inactive | inactive | inactive | inactive | inactive | inactive | 
NC1(C(=O)O)CCc2cc(C(=O)O)ccc21 (stereo not drawn) | inactive | -0.824% | inactive | inactive | inactive | inactive | inactive | inactive |  | inactive | 
CC(N)(C(=O)O)c1ccc(C(=O)O)cc1 (stereo not drawn) | inactive | 1.94% | inactive | inactive | inactive | inactive | inactive | inactive | inactive | inactive | 
N[C@H](C(=O)O)c1cc(O)cc(O)c1 | inactive | 13.1% | inactive | inactive | inactive | inactive | inactive | inactive | inactive | inactive | 
OCC1NCC(O)C(O)C1O (stereo not drawn) | inactive | -2.29% | inactive | inactive | inactive | inactive | inactive | inactive | inactive | inactive | 
CC(=O)C(C)=O | inactive | -3.11% | inactive | inactive | inactive | inactive | inactive | inactive | inactive | inactive | 
C=C(C)C1CC=C(C(=O)O)CC1 (stereo not drawn) | inactive | 1.77% | inactive | inactive | inactive | inactive | inactive |  | inactive | inactive | 
NCC(O)c1ccc(O)c(O)c1 (stereo not drawn) | inactive | 3.36% | inactive | inactive | inactive | 4.78 µM (active) | inactive | inactive | inactive | inactive | 

Structure (SMILES) | Potency [1] | viability change [1] | outcome [2] | Potency [3] | Potency [4] | Potency [5] | Potency [6] | Potency [7] | Potency [8] | Potency [9] | Potency [10]
O=C(O)c1ccccc1Nc1ccccc1 | inactive | 10.9% | inactive | inactive | inactive | inactive | inactive | inactive | inactive | inactive | 
NC(Cc1cccc(-c2ccccc2CP(=O)(O)O)c1)C(=O)O (stereo not drawn) | inactive | 0.913% | inactive | inactive | inactive | inactive | inactive | inactive |  | inactive | 
O=C(O)/C(=C/c1c(C(=O)O)[nH]c2cc(Cl)cc(Cl)c12)c1ccccc1 | inactive | 4.57% | inactive | inactive | inactive | inactive | inactive | inactive | inactive | inactive | 
O=c1cc(-c2ccccc2)[nH]c2nc(Cl)ccc12 | inactive | -13.6% | inactive | inactive | 1.84 µM (active) | inactive | inactive |  | inactive | inactive | 
Cc1nc2c(OCc3ccccc3)cccn2c1CC#N | inactive | -7.51% | inactive | inactive | inactive | inactive | inactive | inactive |  | inactive | 
CC1=C(/C=C/C(C)=C/C=C/C(C)=C\C(=O)O)C(C)(C)CCC1 | inactive | 8.59% | inactive | inactive | inactive | inactive | inactive | inactive | inactive | inactive | 
Cn1ccnc1 | inactive | 2.46% | inactive | inactive | inactive | inactive | inactive | inactive | inactive | inactive | 
COc1ccc(C(=O)NCc2cccnc2)cc1C(=O)NCc1cccnc1 | inactive | -5.34% | inactive | inactive | inactive | inactive | inactive | inactive | inactive | inactive | 
CC(N)=NCCCC[C@@H](N)C(=O)O | inactive | -0.552% | inactive | inactive |  | inactive | inactive | inactive | inactive | inactive | inactive
COc1cc2c(CCNC(C)=O)c[nH]c2cc1O | inactive | -0.977% | inactive | inactive |  | inactive | inactive | inactive | inactive | inactive | inactive
CC(C)C[C@H](NC(=O)[C@H](O)[C@H](N)Cc1ccccc1)C(=O)O | inactive | 5.98% | inactive | inactive |  | inactive | inactive | inactive | inactive | inactive | inactive
O=C1Cc2c([nH]c3ccc(Br)cc23)-c2ccccc2N1 | inactive | 3.96% | inactive | inactive |  | inactive | inactive | inactive |  |  | 
COc1cccc(OC)c1OCCNCC1CSc2ccccc2O1 (stereo not drawn) | inactive | -8.63% | inactive | inactive |  | inactive | inactive |  |  |  | inactive
CCCN(CCc1ccccc1)C1CCc2c(O)cccc2C1 (stereo not drawn) | inactive | -8.23% | inactive | inactive |  | inactive | inactive | inactive | inactive |  | inactive
C[C@@H](NCCc1ccc(O)cc1)[C@@H](O)c1ccc(O)cc1 | inactive | 9.14% | inactive | inactive |  | inactive | inactive | inactive | inactive | inactive | inactive
Cc1ccccc1/C=C/C1=NCCN1 | inactive | -20.2% | inactive | inactive |  | inactive | inactive | inactive |  |  | inactive
O=C(O)C1CCNCC1 | inactive | -14.4% | inactive | inactive |  | inactive | inactive | inactive |  | inactive | inactive
CNc1ncnc2c1ncn2[C@H]1C[C@H](OP(=O)(O)O)[C@@H](COP(=O)(O)O)O1 | inactive | -10.4% | inactive | inactive |  | inactive | inactive | inactive | inactive | inactive | inactive
OC[C@H]1NC[C@@H](O)[C@@H]1O | inactive | 4.02% | inactive | inactive |  | inactive |  | inactive | inactive | inactive | inactive
CC(C)Cn1c(=O)n(C)c(=O)c2[nH]cnc21 | inactive | 1.08% | inactive | inactive |  | inactive | inactive | inactive | inactive | inactive | inactive
C[C@H](O)C(=O)C1=Nc2c(nc(N)[nH]c2=O)NC1 | inactive | 8.34% | inactive | inactive |  | inactive | inactive | 56.2 µM (active) |  | inactive | inactive
Nc1ccc(-c2ccc3ccccc3n2)cc1 | inactive | -6.75% | inactive | inactive |  | inactive | inactive | inactive | inactive | inactive | 
C=CCN1CCc2c(cc(O)c(O)c2Br)[C@@H](c2ccccc2)C1 | inactive | -6.77% | inactive | inactive |  | inactive | inactive |  | inactive |  | inactive
NCCCNCCCCNCCCN | inactive | -11.3% | inactive | inactive |  | inactive | inactive | inactive | inactive | inactive | inactive

— PubChem BioAssay (NCATS)
